We go through 72 molecules from PubChem BioAssay AID686978 (National Center for Advancing Translational Sciences (NCATS), 2013).

Each structure is given as a SMILES string. Among all 420,000 compounds or so, about 64,000 (15%) were called active. Roughly 27% stayed inconclusive and do not appear here. The list is a sample of the results. A number with no mark means an inactive call. The call rests on the fitted dose curve; in most records, active means well fitted inhibition curve with a large enough effect; inconclusive means small, poorly fitted or top-dose-only effect; inactive means flat fitted curve, though single readings scatter.
On the % scale 0 is the no-effect control and ±100 the full control effect; potency means the concentration at half of the fitted maximal effect.

A short description of this experiment: qHTS for Inhibitors of human tyrosyl-DNA phosphodiesterase 1 (TDP1): qHTS in cells in absence of CPT. Further: nearly all actives have a fitted effect of over 55% in size. The settings on record: DT40 Tdp1-/- hTDP1 cells, no CPT, ATP luminescence, 48 h; activity change, negative = growth inhibition: at 46.2 µM (top of the series). The method, boiled down: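 Luminescent ATP content (CellTiter-Glo) served as the growth readout. Knockout chicken DT40 cells expressing human TDP1 were exposed to compounds without camptothecin for a minimum 48 hr at 37 °C.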
On the technique in general: Quantitative high-throughput screening tests each substance at several concentrations.
Turning to `COc1ccc(-c2nnc(SCC(=O)Nc3ccccc3C)o2)cc1OC`, the “activity change, negative = growth inhibition” value is -12.8%.
Consider `FCOC(C(F)(F)F)C(F)(F)F`, for which the “activity change, negative = growth inhibition” value was -11.4%.
The same measure, in the same setting: in the case of `O=C(O)c1ccccc1-c1ccccc1C(=O)Nc1cccc2ccccc12` it was -2.15%.
In the case of `Cc1cccc(N(CC(=O)N2CCOCC2)S(C)(=O)=O)c1`, the “activity change, negative = growth inhibition” value is -1.19%.
The same measure, in the same setting: in the case of `O=C(Nc1c[nH]c(=O)[nH]c1=O)OCc1ccccc1` it was -22.5%; in that of `O=C(COC(=O)CCc1nc2ccccc2c(=O)[nH]1)Nc1ccc(N2CCOCC2)cc1`, -20.7%.
With `COc1ccc(C(=O)N(Cc2ccccc2)c2ccc(C)cc2)cc1S(=O)(=O)N1CCOCC1`, the Potency was 14.6 µM (active).
For the molecule `COCCn1c(CN2CCC(Cc3ccccc3)CC2)nc2c1c(=O)n(C)c(=O)n2C`, the Potency was 7.31 µM (active).
For the molecule `COc1cc(C2NC(=O)NC(c3ccccc3)=C2C(C)=O)c(Br)cc1OCC(N)=O` (configuration not stated), the “activity change, negative = growth inhibition” value is -4.31%.
Still for that read-out and setting: next, `COc1ccc(Br)cc1/C=N/Nc1ccc(S(=O)(=O)Nc2ccccc2C(=O)O)cc1[N+](=O)[O-]`: -18.5%.
In the case of `O=C(Nc1cccc2cccnc12)c1cccc(Cl)c1`, the “activity change, negative = growth inhibition” value was -25.7%.
Still for that read-out and setting: next, `CCCCN(CC)CCCNC(=O)c1nn(C)c2c1CS(=O)(=O)c1ccccc1-2`: 10.4%.
`COc1cc(OC)c(C(=O)NC2CC(C)(C)NC(C)(C)C2)cc1OC`: the “activity change, negative = growth inhibition” value was -10.5%.
As for `CCOC(=O)N1CCN(C(=O)Cc2ccc(-n3c(=S)[nH]c4ccccc4c3=O)cc2)CC1`, the “activity change, negative = growth inhibition” value was -15.2%.
As for `O=C(CCCC(=O)N1CCN(c2cccc(Cl)c2)CC1)c1ccccc1`, the Potency was 18.4 µM (active).
As for `Cc1ccnc(-n2sc3ccccc3c2=O)n1`, the Potency was 5.17 µM (active).
As to `Cc1ccc(C(=O)c2ccc(N3CCN(C)CC3)c([N+](=O)[O-])c2)cc1`, the Potency was 23.1 µM (active).
Turning to `CN1CCC2(CC1)NC(=O)NC2=O`, the “activity change, negative = growth inhibition” value was -11.8%.
On the same count and under the same terms, in the case of `CCOC(=O)N/N=C/c1cccnc1` it was -4.41%; in that of `Cc1cccc(C)c1NC(=O)CNC(=O)c1ccc(N2CCOCC2)c([N+](=O)[O-])c1`, -15.6%.
Still for that read-out and setting: in the case of `CC(C)CN1CCC1(C)C(=O)Nc1ccc(OC(F)F)cc1` (configuration not stated) it was -27.1%; in that of `CN(CC(=O)NCCc1ccccn1)S(=O)(=O)c1ccc(Cl)cc1`, 0.788%; in that of `CCOCCCNC(=O)C(NC(=O)CNC(=O)c1ccccc1)c1ccc(C)cc1` (configuration not stated), -23.2%.
The same measure, in the same setting: in the case of `CCCCn1c(N)c(N(CCOC)C(=O)c2sc3ccccc3c2Cl)c(=O)[nH]c1=O` it was 2.54%; in that of `CCOc1ccc(OCC)c(NC(=O)C(NS(=O)(=O)c2ccc3c(c2)oc(=O)n3C)C(C)C)c1` (configuration not stated), -14.7%.
In the case of `Cc1cccc(C)c1NC(=O)Nc1ccccc1-n1ccnc1`, the “activity change, negative = growth inhibition” value was 2.52%.
On the same count and under the same terms, in the case of `CC(=O)NCC(=O)N(Cc1ccco1)C1(C(=O)NC2CCCC2)CCCCC1` it was -4.34%; in that of `CC(=O)NC(Cc1ccccc1)C(=O)NC1CCN(c2ncccc2[N+](=O)[O-])CC1` (configuration not stated), 8.39%; in that of `CC1CCCN(c2csc3ccc(F)cc3c2=O)C1` (configuration not stated), -5.98%.
Turning to `CC(=O)c1ccc(N2CCN(C(=O)C3CCN(S(=O)(=O)c4ccc5c(c4)CC(C)N5C(=O)C4CC4)CC3)CC2)cc1` (configuration not stated), the Potency was 4.11 µM (active).
As for `O=C(CCCn1c(=O)[nH]c2cc(Cl)ccc2c1=O)NCCN1CCN(c2ccccc2)CC1`, the Potency was 23.1 µM (active).
Regarding `N#C/C(=C\c1cccc(F)c1)c1nc(-c2cc3c(ccc4ccccc43)oc2=O)cs1`, the “activity change, negative = growth inhibition” value is -10%.
For `COc1ccc(-c2ccc(CN3C(C(C)C)C(=O)N(Cc4cn(CC5CCCCC5)nn4)CCS3(=O)=O)cc2)cn1` (configuration not stated), the Potency was 23.1 µM (active).
With `C=CCOc1cccc(CNCc2cccnc2)c1`, the “activity change, negative = growth inhibition” value was -2.47%.
With `CCN(CC(=O)N1CCCC1)S(=O)(=O)c1ccc(F)cc1`, the “activity change, negative = growth inhibition” value is 6.24%.
On to `O=C(NC(=S)Nc1ccc(Br)cc1F)C1CCCCC1`, for which the “activity change, negative = growth inhibition” value was -23.3%.
Still for that read-out and setting: in the case of `COc1ccc(/C=C/C(=O)NC(=S)NN2CCCCC2c2cccnc2)cc1` (configuration not stated) it was -37.1%; in that of `COCCn1c(=S)[nH]c2cc(C(=O)NCCc3ccc(OC)c(OC)c3)ccc2c1=O`, -6.65%; in that of `COc1ccc(N(CC(=O)NCCSCc2cccc(Cl)c2)S(C)(=O)=O)cc1`, -10.8%.
On the same count and under the same terms, next, `COc1ccc(-n2nnnc2-c2nc3ccccc3s2)cc1`: -24.7%.
For `COCc1nc2ccccc2n1Cc1ccccc1Br`, the Potency is 16.4 µM (active).
`O=C(NCc1ccccn1)c1cc(-c2ccccc2Cl)on1`: the “activity change, negative = growth inhibition” value is -4.58%.
Take `CCOC(=O)c1oc2ccccc2c1NC(=O)c1cccs1`: the “activity change, negative = growth inhibition” value was 2.22%.
The same measure, in the same setting: next, `O=C(COC(=O)c1ccc(NS(=O)(=O)c2cccs2)cc1O)Nc1ccc(F)cc1`: -12.5%; `COc1cccc(CNCc2ccc3c(c2)OCO3)c1`: -23.4%.
Take `COc1nc(-c2ccc(Cl)cc2)ccc1-c1noc(-c2cccs2)n1`: the “activity change, negative = growth inhibition” value was -8.38%.
With `CC(=O)c1ccc(S(=O)(=O)Nc2ccc(C(=O)NCC(c3ccccc3)N(C)C)cc2)cc1` (configuration not stated), the “activity change, negative = growth inhibition” value was -4.49%.
As to `Cc1noc(C)c1S(=O)(=O)N(C)C[C@H]1Oc2ccc(NC(=O)C3CC3)cc2C(=O)N([C@H](C)CO)C[C@@H]1C`, the “activity change, negative = growth inhibition” value was -17.6%.
Still for that read-out and setting: in the case of `CCOc1cc(C)c(Cl)cc1S(=O)(=O)n1nnc2ccccc21` it was 0.99%; in that of `Cc1cc(C)n(-c2nnc(C)n2NC(=O)c2cccc(Cl)c2)n1`, -4.6%.
Take `COc1ccc(C(C(=O)NC2CCCCC2)N(C(=O)Cc2c[nH]c3ccccc23)c2ccccc2)cc1OC` (configuration not stated): the Potency was 18.4 µM (active).
`Cc1cc(C)c2nc(N3CCCC3)c(C#N)cc2c1`: the “activity change, negative = growth inhibition” value is -23.4%.
On to `O=C1/C(=C/c2ccc(F)cc2)SC(=S)N1CCCC(=O)N1CCCCC1CCO` (configuration not stated), for which the Potency was 25.9 µM (active).
For the molecule `CCC1=Nc2cc(C(=O)NCCCOC(C)C)ccc2Sc2ccc(C)cc21`, the Potency is 0.517 µM (active).
On the same count and under the same terms, next, `CCOC(=O)c1ccccc1C(=O)N1CCOCCOCCOCC1`: “inactive”.
With `CCOc1ccc(C(=O)Nc2cc(Cl)ccc2-n2cncn2)cc1OC`, the “activity change, negative = growth inhibition” value is 6.08%.
On the same count and under the same terms, in the case of `O=C(CSc1nc2[nH]ncc2c(=O)n1-c1ccccc1)N1CCCc2ccccc21` it was -26.4%.
`CCOC(=O)C1=C(CN2CCc3ccccc32)NC(=O)NC1c1cc(C)ccc1C` (configuration not stated): the Potency is 12.6 µM (active).
Regarding `O=C(c1cnccn1)N1CCC2(CCCN(Cc3ccccc3)C2)CC1`, the “activity change, negative = growth inhibition” value was -1.1%.
Turning to `COc1ccccc1N(CC(=O)Nc1ccc(C(F)(F)F)cc1)S(C)(=O)=O`, the “activity change, negative = growth inhibition” value was 4.9%.
Same read-out and setting: next, `CNS(=O)(=O)c1cnccc1N1CCN(c2cccc(C)c2)CC1`: 8.13%.
The same measure, in the same setting: in the case of `Cc1ccc(CN2COc3cc(C)c4c(oc(=O)c5ccccc54)c3C2)cc1` it was -25.3%; in that of `S=C(Nc1ccc(Br)cc1Cl)N1CCC2(CC1)OCCO2`, -14.2%.
On to `Nc1nc(SCc2ccccc2Cl)n[nH]1`, for which the “activity change, negative = growth inhibition” value is -17.1%.
With `Cc1cccc(N2C(=O)c3ccc(C(=O)Nc4cccc(C(=O)O)c4)cc3C2=O)c1`, the “activity change, negative = growth inhibition” value is -29.4%.
On the same count and under the same terms, in the case of `C=CCN1CCN(c2ccncc2S(=O)(=O)N2CCN(C)CC2)CC1` it was -9.36%.
On to `Cc1occc1C(=O)Nc1cccc(Cn2cccn2)c1`, for which the “activity change, negative = growth inhibition” value was -25.6%.
Regarding `Cc1cc2c(C)nc(N/N=C/c3ccccc3)nc2o1`, the “activity change, negative = growth inhibition” value was -27.5%.
Take `CCC(=O)c1ccc(OCC(O)CN2CCN(c3cccc(C(F)(F)F)c3)CC2)cc1` (configuration not stated): the Potency was 25.9 µM (active).
Regarding `COc1ccc(NC(C)=O)cc1NC(=O)CN1CCN(c2ccc(F)cc2)CC1`, the “activity change, negative = growth inhibition” value is -26.4%.
Still for that read-out and setting: next, `CCC(=O)Nc1cccc(NC(=O)c2cccnc2)c1`: 7.17%.
In the case of `CCn1c(SCC(=O)NC2CC2)nnc1-c1ccncc1`, the “activity change, negative = growth inhibition” value is 14%.
